# From PubChem BioAssay
# Not all results are given here.
# aSyn 5UTR act – Activators via SNCA 5'UTR binding, MLPCN. alpha-synuclein 5'UTR reporter, activators screen. activity score, % (tested at 7.5 µM), hits read low. hit rate 7.1% among 300,000. AID 1814; in the data active means activity score below about -60%
# * = called active by the depositor.
SMILES,aSyn 5UTR act
CCOc1cc(/C=N/NC(N)=S)cc(Br)c1OCc1ccccc1C,-73.7*
COc1cccc2cc(C(=O)NCc3ccccc3Cl)c(=O)oc12,-100.7*
COc1ccc(Nc2ccc3c(c2)=NC2(CCCCC2)[N+]=3[O-])cc1,-87.0*
COCC(C)Nc1ncnc2c1cnn2-c1ccc(Cl)cc1 (stereo not given),-132.4*
Cc1ccccc1NC(=O)n1ncc2cc(Cl)ccc21,-97.8*
CCCCN(CC)CCNC(=O)c1cc2c(-c3ccc(Cl)cc3)nn(C)c2s1,78.9
c1csc(CSc2nc3ccccc3s2)c1,-279.9*
COc1cccc2oc3ccc(C#Cc4ccccn4)cc3c(=O)c12,-71.0*
[O-]/C(=C(\C(=S)Nc1ccc(SC(F)F)cc1)[n+]1cccc(CO)c1)c1ccc(Cl)s1,-70.6*
COc1ccc(NC(=O)c2ccc(-c3ccccc3Cl)o2)cc1,-156.2*
O=C(NCc1ccco1)c1ccc(COc2cc(Cl)ccc2Cl)cc1,-94.9*
Oc1c(C=C2N=c3ccccc3=N2)sc(=S)n1-c1ccc(F)cc1,-64.6*
Cc1cc(=O)oc2cc(NC(=O)c3cccc(S(=O)(=O)N(C)C)c3)ccc12,-111.5*
O=C(Nc1ccc(Cl)cn1)Nc1ccccc1Cl,-87.0*
COc1ccc2cc(CCC(C)=O)ccc2c1,-126.2*
CCc1ccc(-c2cc(C(=O)Nn3cnnc3)c3ccccc3n2)cc1,73.9
CCCCOC(=O)CSc1nc2c(cc1C#N)C(=O)CC(C)(C)C2,-133.2*
COc1ccc2c(c1)CCC/C2=N\NC(=O)c1ccoc1C,-69.7*
O=C1CCCC/C1=C\Nc1ccc(Cl)cn1,-115.7*
Cc1ccc(/C(N)=N/OC(=O)Cc2cccs2)cc1,-168.5*
Cn1c(O)c(C=Nc2ccc(Br)cc2)sc1=O,-173.0*
C#CC(C)(C)NC(=O)c1ccc(-c2ccccc2F)cc1,-89.1*
Cc1ccc(CNC(=O)Cc2cccs2)cc1,-69.7*
O=C(Nc1ccc(NC(=O)C2CC2)cc1)c1ccco1,-92.4*
COc1cc(C(=O)N/N=C/c2ccc3c(c2)c2ccccc2n3C)ccc1O,-117.0*
SMILES,aSyn 5UTR act
COc1ccc(C(=O)Nc2nc3ccccc3s2)c(OC)c1,79.2
O=c1c2ccccc2oc2cc(-c3ccc4[nH]ccc4c3)ccc12,-97.3*
Clc1ccc(/C=N/Nc2nnc(Cl)c3ccccc23)cc1,-164.8*
O=C(Cc1ccc(Cl)cc1)c1ccc(O)cc1,-151.4*
CCCOc1ccc(C(=O)NNC(=S)NC(=O)c2ccco2)cc1,51.5
Cc1cc(C(=O)COC(=O)Cc2n[nH]c(=O)c3ccccc23)c(C)n1-c1ccc2c(c1)OCCO2,-99.7*
CC1CCC(NC(=O)c2ccc(NC(=O)c3ccc(=O)[nH]c3)cc2)CC1 (stereo not given),-67.5*
COc1cccc(N=NC2C(=O)N(C(N)=S)N=C2C)c1 (stereo not given),-94.6*
Cc1ccc(-c2nc(N/N=C/c3cccc([N+](=O)[O-])c3)c3ccccc3n2)cc1,-153.1*
Cc1cccc(NC(=O)CCOc2ccccc2)c1,-74.4*
COc1ccc(NC2=C(NCCO)C(=O)c3ccccc3C2=O)cc1,-91.5*
CCc1ccc(CNc2ccc3c(c2)ncn3CC)cc1,-176.8*
CN1CCN(c2nc(-c3ccc(Cl)s3)cs2)CC1,-83.6*
O=C(Nc1nc2c(Cl)cccc2s1)c1ccc(Br)o1,-130.5*
O=C(Nc1ncc([N+](=O)[O-])s1)c1cccs1,-106.1*
COc1ccc(CN2CCn3ncc(C(=O)Nc4ccccc4)c3C2=O)cc1,-85.8*
Nc1c(C(=O)Nc2cccc(F)c2)nnn1-c1cccc(C(F)(F)F)c1,-154.9*
O=C(Nc1cc(Cl)ccc1Cl)c1noc2c1CCCC2,-67.3*
Clc1ccc(-c2csc(N3CCOCC3)n2)cc1,-140.3*
COc1cccc(-c2cn3nc4c(nc3n2)CCCC4)c1,103.7
COc1cc(-c2noc(C)c2/C=C/c2ccc(OC(C)=O)cc2)cc(OC)c1OC,95.2
N#Cc1cc2c(nc1SCc1ccncc1)CCC2,-95.1*
CCCCCCc1ccc(-c2ncc(N)cn2)cc1,-67.7*
O=C(CCOc1ccccc1)Nc1ccc(Br)cc1,-113.0*
CCOC(=O)C1(Cc2cccc(OC)c2)CCCN(C(=O)CCc2cccnc2)C1 (stereo not given),-132.8*
SMILES,aSyn 5UTR act
COc1ccc2[nH]c3c(NCCCN4CCCC4=O)ncnc3c2c1,-95.6*
Clc1ccc(-n2ncc3c(NCc4ccccn4)ncnc32)cc1,-123.2*
OC1CCCCC1Sc1nc2ccccc2s1 (stereo not given),-88.0*
O=C(O)C1CCC(c2ccc(-c3ccccc3)cc2)CC1 (stereo not given),-84.4*
COc1ccc(-c2nnc(SCC(=O)c3ccc[nH]3)o2)cc1,-107.1*
C/C(=N\NC(=O)c1ccccc1O)c1ccc(Br)s1,-161.9*
O=C(CCc1ccccc1)c1ccc2c(c1)OCCCO2,-190.0*
C=C(C)Cn1cnc2c(oc3nc4c(cc32)CCCC4)c1=O,-85.0*
Cc1cccc(-c2cnn(-c3cccc([N+](=O)[O-])c3)c2N)c1,-75.3*
Cc1c(/C=C/C(=O)c2ccc(Cl)s2)cnn1C,-163.0*
Cc1c(C(=O)NCCc2ccccc2)oc2ccccc12,-68.8*
O=C(Cc1ccc([N+](=O)[O-])cc1)N/N=C/c1ccc([N+](=O)[O-])o1,88.7
C/C(=C\C(=O)c1ccc(Br)cc1)Nc1cccc(Cl)c1,-79.8*
Cc1cccc(NC(=O)c2cccs2)n1,-116.4*
O=C(COC(=O)c1cc(Cl)ccc1O)c1ccc2c(c1)OCO2,-121.7*
CCn1cnc2cc(NCc3ccccc3Cl)ccc21,-87.1*
O=C(NCSc1ccccc1)c1ccccc1,-94.0*
CC(=O)Nc1cccc(OCC(=O)Nc2ccc(F)cc2)c1,-77.5*
O=C(COc1ccccc1)Nc1cccc(-c2cn3cccnc3n2)c1,-83.9*
Nc1cc(Cl)ccc1C(=O)OCC(=O)N1CCCC1,-69.5*
Cn1cnc2cc(NCc3ccccc3Cl)ccc21,-92.2*
COc1ccccc1-c1nnc(Sc2nc([N+](=O)[O-])nn2C)o1,-82.7*
CCN(CC)c1cc(C)c2cc(NC(=O)c3cccs3)ccc2n1,-64.5*
CCOC(=O)Cc1csc(NC(=O)/C=C/c2ccccc2Cl)n1,-135.8*
COc1cc(/C=N/NC(=O)c2ccccc2O)ccc1OCC(=O)Nc1ccccc1,-140.0*
SMILES,aSyn 5UTR act
O=C(CC(Nc1ccc(F)cc1)C(=O)O)c1ccccc1 (stereo not given),-171.1*
O=C(Nc1cc(N2CCCCC2)ncn1)c1ccc(F)cc1,-86.3*
COc1ccc(NC(=O)n2nc(OC(=O)c3cccs3)cc2N)cc1,-84.2*
c1ccc(OCc2nc(-c3ccncc3)no2)cc1,-81.8*
Cc1nc2cc(N3CCCCC3)c(NC(=O)c3ccncc3)cc2c(=O)n1Cc1ccc(Cl)cc1,61.8
O=C(N1CCOCC1)N1CCN(c2nc(-c3ccccc3)cs2)CC1,-77.4*
Cc1ccc(-c2nc(-c3ccccc3)no2)cc1,57.4
COc1ccc(-c2nc(-c3ccccc3OC)no2)cc1OC,-230.9*
Cc1ccc(NC(=O)CCc2c(C)nn(-c3ccc(N4CCCCC4)nn3)c2C)cc1,-107.1*
CN(Cc1cccnc1)C(=O)c1cc(COc2ccc3c(c2)CCCC3)on1,-127.4*
O=C(Nc1nc2c(cc3c4c(cccc42)CC3)s1)c1ccccc1Cl,-65.0*
CC(=O)c1ccc(NC(=O)C2CCN(S(=O)(=O)c3cccs3)CC2)cc1,-79.9*
